Assay results taken from PubChem BioAssay (NCI).
About 79,000 compounds went through this panel and 15% of them were active in at least one assay; those are over-represented in the sample as a whole. A number with no mark means an inactive call. Active and inactive are the calls of the source. Cut-off read from the data, not from the text of the source: active = growth inhibition above about 70%; inactive = the rest.

Assay: NCI Yeast Anticancer Drug Screen. Data for the rad18 strain (AID 177)
Conditions: S. cerevisiae rad18 mutant growth inhibition, stronger effect = higher value
Protocol: Growth inhibition of yeast strains with defined genetic alterations is measured as a screen for potential anti-cancer activity. Selected strains with alterations in DNA damage repair or cell cycle control were exposed to compounds and growth inhibition was measured relative to vehicle treated controls. The strain used in this assay is rad18

Structure (SMILES)	growth inhibition (at 1.2 µM)	growth inhibition (at 3.7 µM)	growth inhibition (at 11.0 µM)	growth inhibition (at 33.0 µM)	growth inhibition (at 100.0 µM)
COc1ccc2nc(N/N=C/c3sccc3C)cc(C)c2c1	5%	16%	8%	98% (active)	96% (active)
O=C(Cc1ccccc1F)NC1=C(Cl)C(=O)c2ccccc2C1=O	29%	6%	25%	34%	40%
Cc1cccc(N2CCN(C(=O)/C(=C/c3ccccc3)NC(=O)c3ccccc3)CC2)c1	-2%	0%	5%	51%	70% (active)
O=Cc1ccccc1B(O)O	1%	34%	94% (active)	98% (active)	99% (active)
Cn1c(COc2ccc(/C=N/NC(=O)CCC(=O)N/N=C/c3ccc(OCc4c[n+]5ccccc5n4C)cc3)cc2)c[n+]2ccccc12	2%	3%	28%	9%	98% (active)
S=C1NC2=C(CSC/C2=C\c2ccc(Cl)cc2)C(c2ccc(Cl)cc2)N1 (stereo not given)	15%	25%	28%	63%	73% (active)
O=[N+]([O-])c1cccc2nc3ccccc3c(NCCC[N+]3([O-])CCOCC3)c12	95% (active)	95% (active)	96% (active)	97% (active)	95% (active)
CN(C)/N=N/c1nc[nH]c1C(N)=O	-3%	0%	8%	42%	98% (active)
